The source of these data is PubChem BioAssay (NCATS).

Inconclusive results are not listed. A call without a number means that no potency is given here. Active and inactive are the calls of the source. Calls come from the whole dose curve; as a rule, active = well fitted curve in the direction sought with a large enough effect; inconclusive = small, poorly fitted or top-dose-only effect, or another doubt; inactive = no such curve, though single readings can be large; an effect the other way counts as inactive or inconclusive.

One experiment deals with Luciferin 4-monooxygenase (Photinus pyralis) (UniProt P08659). Description: Primary firefly luciferase (FLuc) qHTS assay for identification of artifact compounds. (AID 1845220). Note: nearly all actives have a fitted effect of over 60% in size. The conditions noted are these: purified firefly luciferase, luminescence, 5 min; series mostly up to 54.1 µM. The method, boiled down:
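FLuc 10 nM; luciferin 10 uM; ATP 10 uM; Tris-acetate pH 7.6, Mg-acetate 10 mM; 15 min RT preincubation; 5 min reaction; luminescence.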
On the technique in general: In qHTS, concentration-response curves come from the screen itself.
For `CC(=O)O[C@]1(C(C)=O)CC[C@H]2[C@@H]3C[C@H](C)C4=CC(=O)CC[C@]4(C)[C@H]3CC[C@@]21C`, the outcome was inactive. On the same count and under the same terms, the result for `COc1ccc(CN2CCN(C(c3ccc(F)cc3)c3ccc(F)cc3)CC2)c(OC)c1OC` reads “inactive”; that for `CC(C)(C)NC(=O)[C@@H]1CN(Cc2cccnc2)CCN1C[C@@H](O)C[C@@H](Cc1ccccc1)C(=O)N[C@H]1c2ccccc2C[C@H]1O`, “inactive”; that for `COC(=O)C1=C(C)NC(C)=C(C(=O)O[C@@H]2CCCN(Cc3ccccc3)C2)[C@@H]1c1cccc([N+](=O)[O-])c1`, “inactive”. `Cc1cc2c(cc1CC(=O)c1sccc1S(=O)(=O)Nc1onc(C)c1Cl)OCO2`: the molecule was classed as inactive. Still for that read-out and setting: as for `CN(C)CCCOc1nn(Cc2ccccc2)c2ccccc12`, the entry is “inactive”; as for `COC(=O)CCc1ccc(OCC(O)CNC(C)C)cc1` (stereo not drawn), “inactive”.

Consider `CN1[C@@H]2CC[C@H]1CC(OC(=O)c1c[nH]c3ccccc13)C2` (stereo partly drawn), for which the outcome was inactive. On to `O=c1[nH]c(=O)n([C@H]2CCCO2)cc1F`, for which the result was inactive. Same read-out and setting: the result for `CN1C(CCl)Nc2cc(Cl)c(S(N)(=O)=O)cc2S1(=O)=O` (stereo not drawn) reads “inactive”; that for `Cc1ccc(Nc2c(F)cccc2Cl)c(CC(=O)O)c1`, “inactive”. On the same count and under the same terms, the result for `CC(C)n1nc(-c2cc3cc(O)ccc3[nH]2)c2c(N)ncnc21` reads “inactive”; that for `C#C[C@]1(OC(C)=O)CC[C@H]2[C@@H]3CCC4=C[C@@H](OC(C)=O)CC[C@@H]4[C@H]3CC[C@@]21C`, “inactive”; that for `Cc1onc(-c2c(Cl)cccc2Cl)c1C(=O)N[C@@H]1C(=O)N2[C@@H]1SC(C)(C)[C@@H]2C(=O)O`, “inactive”. Same read-out and setting: as for `CCCCS(=O)(=O)N[C@@H](Cc1ccc(OCCCCC2CCNCC2)cc1)C(=O)O`, the entry is “inactive”.

Tested on in the next experiment: not listed separately
Description: Primary fluorescence-based thiol-reactive (MSTI) qHTS assay for identification of artifact compounds. (AID 1845221). Note: nearly all actives have a fitted effect of over 65% in size. Note: potency is the fitted concentration of half-maximal effect. The conditions noted are these: MSTI thiol-reactivity probe, 1 h; series mostly up to 53.8 µM. The method, boiled down:
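First, 4 uM MSTI in 2% DMSO/PBS pH 7.4 was dispensed; next, compounds were added; then plates sat 1 h at room temperature without light. Finally, emission at 598 nm was recorded.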
For the molecule `CC(=O)O[C@]1(C(C)=O)CC[C@H]2[C@@H]3C[C@H](C)C4=CC(=O)CC[C@]4(C)[C@H]3CC[C@@]21C`, the Potency result is “inactive”. Still for that read-out and setting: the result for `COc1ccc(CN2CCN(C(c3ccc(F)cc3)c3ccc(F)cc3)CC2)c(OC)c1OC` reads “inactive”.

Consider `CC(C)(C)NC(=O)[C@@H]1CN(Cc2cccnc2)CCN1C[C@@H](O)C[C@@H](Cc1ccccc1)C(=O)N[C@H]1c2ccccc2C[C@H]1O`, for which the Potency result was “inactive”. On the same count and under the same terms, as for `COC(=O)C1=C(C)NC(C)=C(C(=O)O[C@@H]2CCCN(Cc3ccccc3)C2)[C@@H]1c1cccc([N+](=O)[O-])c1`, the entry is “inactive”; as for `CN(C)CCCOc1nn(Cc2ccccc2)c2ccccc12`, “inactive”. Same read-out and setting: as for `COC(=O)CCc1ccc(OCC(O)CNC(C)C)cc1` (stereo not drawn), the entry is “inactive”; as for `CN1[C@@H]2CC[C@H]1CC(OC(=O)c1c[nH]c3ccccc13)C2` (stereo partly drawn), “inactive”. The same measure, in the same setting: as for `O=c1[nH]c(=O)n([C@H]2CCCO2)cc1F`, the entry is “inactive”; as for `CN1C(CCl)Nc2cc(Cl)c(S(N)(=O)=O)cc2S1(=O)=O` (stereo not drawn), “inactive”. With `CC(C)n1nc(-c2cc3cc(O)ccc3[nH]2)c2c(N)ncnc21`, the Potency was 10.6 µM (active). The same measure, in the same setting: as for `C#C[C@]1(OC(C)=O)CC[C@H]2[C@@H]3CCC4=C[C@@H](OC(C)=O)CC[C@@H]4[C@H]3CC[C@@]21C`, the entry is “inactive”; as for `Cc1onc(-c2c(Cl)cccc2Cl)c1C(=O)N[C@@H]1C(=O)N2[C@@H]1SC(C)(C)[C@@H]2C(=O)O`, “inactive”.

On to `CCCCS(=O)(=O)N[C@@H](Cc1ccc(OCCCCC2CCNCC2)cc1)C(=O)O`, for which the Potency entry is “inactive”.
